A number with no mark means an inactive call. Inconclusive results are not listed. Active and inactive are the calls of the source. Unless noted, the call rests on the fitted dose curve; in most records, active means well fitted curve in the direction sought with a large enough effect; inconclusive means small, poorly fitted or top-dose-only effect, or another doubt; inactive means no such curve, though single readings can be large; an effect the other way counts as inactive or inconclusive.
Columns and labels:
[1] = target: Lysosomal acid glucosylceramidase (Homo sapiens) (UniProt P04062); test: Glucocerebrosidase-p2 (AID 348; in the data active means potency below about 10 µM; further: potency means the concentration at half of the fitted maximal effect); details: purified GBA, blue fluorogenic substrate, 40 min
How it was run: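 Normal human glucocerebrosidase (0.2 nM) with blue fluorogenic substrate (80 uM final) in citrate/phosphate pH 5.9 with 10mM sodium taurocholate, 0.01% tween-20; 40 min RT, NaOH/glycine stop; fluorescence Ex 365/Em 440; AC50 from a titration from 0.6 nM upwards.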

[2] = target: Cytochrome P450 1A2 (Homo sapiens) (UniProt P05177); test: p450-cyp1a2 (AID 410; calls by dose curve; further: potency means the concentration at half of the fitted maximal effect); details: recombinant CYP1A2, luciferin-ME demethylation, luminescence; series mostly up to 57 µM
How it was run: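 20nM CYP1A2, 100uM Luciferin-ME (=Km), 100mM KPO4; cpd 10 min RT; +NADPH regen, 60 min RT; stop/detect 20 min; luminescence. Normalized to furafylline 57 uM = full inhibition.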

[3] = target: Glucocorticoid receptor (Homo sapiens) (UniProt P04150); test: GR-GFP Redistribution (AID 450;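 active means compounds whose dose series gives a full or clear partial fitted curve of increased nuclear translocation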; further: potency means the concentration at half of the fitted maximal effect); details: U2OS GR-GFP nuclear translocation, laser cytometry, 2 h
[4] = target: Glucocorticoid receptor (Homo sapiens) (UniProt P04150); test: GR-EFC Redistribution (AID 451; calls by dose curve; further: potency means the concentration at half of the fitted maximal effect); details: CHO-K1 GR-EFC translocation, beta-gal luminescence, 2 h
How it was run: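 Translocation of GR-ED fusion to nuclear EA restores b-gal, read by luminescence after 1 h room-temperature detection. Engineered CHO-K1 biosensor cells, 1,000/well, exposed 2 h at 37 C to titrations up to 46 uM final.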

[5] = target: Mitogen-activated protein kinase 10 (Mus musculus) (UniProt Q61831); test: JNK3 AlphaScreen Assay (AID 530; active means well fitted curve in either direction with a large enough effect, not every such curve was filed as active;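 further: kinase came from lysate of stimulated human HepG2 cells; signal reports phosphorylation of biotinylated GST-cJun 1-79 at Ser73 with 10 µM ATP; on the % scale 0 is the no-effect control and ±100 the full control effect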); details: JNK3 lysate, c-Jun phosphorylation; series mostly up to 57.1 µM
How it was run: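 Kinase buffer: 20 mM Tris-HCl pH 7.6, 10 mM MgCl2, 1 mM DTT, 0.1 mM Na3VO4, 0.01% Tween-20; ATP 10 uM. Substrate biotin-GST-cJun(1-79), enzyme from activated HepG2 lysates. Detection by Ser73 phospho-antibody AlphaScreen.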

[6] = qHTS Assay for Identification of Small Molecule Agonists for Hypoxia Response Element Signaling Pathway (AID 914; active means well fitted activation curve with a large enough effect in the signal ratio, with a control signal flat, not every such curve was filed as active; the % refers to the signal ratio; further: potency means the concentration at half of the fitted maximal effect); details: ME-180 HRE-bla reporter, beta-lactamase ratio, CoCl2, 17 h; activation: hits give high values
How it was run: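 HRE-bla ME-180 cells with beta-lactamase reporter under hypoxia response element, compounds with EC50 CoCl2 for 17 hours at 37 C. CCF4 substrate, 460nm/530nm emission ratio gave %Activity; AC50 from titration series.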

[7] = target: Dual specificity protein kinase CLK4 (Homo sapiens) (UniProt Q9HAZ1); test: qHTS Assay for Inhibitors of CDC-like Kinase 4 (Kinase-Glo Assay) (AID 1770); details: recombinant Clk4, Kinase-Glo ATP depletion luminescence; series mostly up to 66.7 µM; further: nearly all actives have a fitted effect of over 65% in size; further: potency means the concentration at half of the fitted maximal effect
How it was run: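 Clk4 25 nM, RS peptide 100 uM, ATP 1 uM, pH 7.5 Tris, 10 mM MgCl2, 2.5 mM DTT; 4.5 h RT; ATP depletion read by Kinase-Glo luminescence.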

[8] = target: Dual specificity protein kinase CLK4 (Homo sapiens) (UniProt Q9HAZ1); test: qHTS Assay for Inhibitors of CDC-like Kinase 4 (ADP-Glo Assay) (AID 1771); details: recombinant CLK4, ADP-Glo luminescence; series mostly up to 80 µM; further: nearly all actives have a fitted effect of over 70% in size; further: potency means the concentration at half of the fitted maximal effect
How it was run: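 25 nM Clk4, 100 uM RS peptide, 1 uM ATP (final); 2 mM MgCl2, 0.5 mM EGTA, 2.5 mM DTT, 0.01% Triton X-100; 1 hr RT. ADP-Glo readout: ATP depletion 45 min, conversion/luciferase 30 min, luminescence.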

[9] = target: Ubiquitin carboxyl-terminal hydrolase 1 (Homo sapiens) (UniProt O94782); test: Inhibitors of USP1/UAF1: Pilot qHTS (AID 504865); details: purified USP1/UAF1, Ub-rhodamine cleavage fluorescence; series mostly up to 54.9 µM;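 further: rhodamine fluorescence freed from ubiquitin-rhodamine substrate followed over time; top concentration of the series differs between compounds; on the % scale 0 is the no-effect control and ±100 the full control effect; nearly all actives have a fitted effect of over 35% in size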
How it was run: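 Enzyme-free wells gave the negative control, while test wells held 1nM USP1/UAF1 preincubated with compound for 15 min at room temperature. Ub-Rho at 150nM final started the reaction, and fluorescence at 480/540 nm was recorded kinetically.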

[10] = Primary qHTS for small molecule stabilizers of the endoplasmic reticulum resident proteome: Secreted ER Calcium Modulated Protein (SERCaMP) assay (AID 1508630); details: SH-SY5Y GLuc-SERCaMP (Gaussia luciferase released on ER calcium loss) secretion, thapsigargin, luminescence; series mostly up to 38.4 µM; further: on the % scale 0 is the no-effect control and ±100 the full control effect
How it was run: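 The SH-SY5Y reporter protocol was run at 3 concentrations up to 38.3 uM (primary) or 11 concentrations (follow-up): 16 h compound, 100 nM thapsigargin for 4 h, then extracellular luciferase luminescence.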

[11] = AP1 Signaling Pathway (AID 357; active means well fitted curve in either direction with a large enough effect, not every such curve was filed as active;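 further: ME-180 reporter cells stimulated with EGF at its EC50 level; on the % scale 0 is the no-effect control and ±100 the full control effect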); details: ME-180 AP-1-bla reporter, EGF-induced, beta-lactamase ratio, 5 h; at 7.69 µM (top of the series) unless noted
How it was run: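 A ratiometric CCF4 readout (405 nm excitation; 460 and 530 nm emission) quantified AP-1-driven beta-lactamase in ME-180 cells after 5 h with compound and EC50 EGF; AC50 values were derived for activators and inhibitors.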

[12] = Stat Signaling Pathway (AID 446; active means well fitted curve in either direction with a large enough effect, not every such curve was filed as active;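 further: ME-180 cervical cancer cells given 40 pM IL-6 alongside compound; SIE-controlled beta-lactamase reporter measured as 460/530 nm FRET emission ratio; on the % scale 0 is the no-effect control and ±100 the full control effect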); details: ME-180 (cervical carcinoma) SIE beta-lactamase reporter, IL-6 stimulated, 5 h; at 7.69 µM (top of the series) unless noted
How it was run: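 Compound effects on IL-6-induced STAT reporter activity were measured in ME-180 cells. After overnight culture, cells were co-treated with 40 pM IL-6 for 5 hrs before beta-lactamase substrate loading at room temperature.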

[13] = target: 3',5'-cyclic-AMP phosphodiesterase 4B (Homo sapiens) (UniProt Q07343); test: qHTS Assay for Inhibitors of PDE-IV (AID 607; active means well fitted activation curve with a large enough effect in the main read-out, with a control signal flat, not every such curve was filed as active; further: % of control where 0% means no effect); details: HEK293 ACTOne CNG channel cells, membrane potential fluorescence; series mostly up to 22.9 µM
How it was run: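 ACTOne HEK293 cells carry a modified cAMP-gated CNG channel and express endogenous PDE4; plated 1000 cells/well, compounds up to 22.9 uM final. Membrane-potential dye fluorescence (ex 535/em 590) was read; parental cells received 10 uM forskolin + 100 uM RO 20-1724.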

[14] = target: Cytochrome P450 2C9 (Homo sapiens) (UniProt P11712); test: qHTS Assay for Inhibitors and Substrates of Cytochrome P450 2C9 (AID 883); details: recombinant CYP2C9, luciferin-H luminescence, 60 min; series mostly up to 57.1 µM; further: on the % scale 0 is the no-effect control and ±100 the full control effect; nearly all actives have a fitted effect of over 60% in size
How it was run: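 Inhibition of CYP2C9 is scored as loss of luminescence, with 57uM sulphaphenazole defining 100% inhibition. Substrate Luciferin-H is used at 100uM, equal to its KM; enzyme at 10nM in 25mM KPO4, 60 min at 37C with NADPH regeneration.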

[15] = target: Cytochrome P450 3A4 (Homo sapiens) (UniProt P08684); test: qHTS Assay for Inhibitors and Substrates of Cytochrome P450 3A4 (AID 884); details: recombinant CYP3A4, Luciferin-PPXE luminescence; series mostly up to 57.1 µM; further: potency means the concentration at half of the fitted maximal effect; nearly all actives have a fitted effect of over 50% in size
How it was run: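 Luminescent readout of luciferin produced by CYP3A4 (20 nM) dealkylation of Luciferin-PPXE, 25 uM (its KM). NADPH-driven reaction ran 60 min at RT after 10 min compound preincubation; data scaled to 57 uM ketoconazole as 100% inhibition.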

[16] = target: Cytochrome P450 3A4 (Homo sapiens) (UniProt P08684); test: qHTS Assay for Activators of Cytochrome P450 3A4 (AID 885); details: recombinant CYP3A4, Luciferin-PPXE luminescence, 60 min; series mostly up to 57.1 µM; further: nearly all actives have a fitted effect of over 65% in size
How it was run: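 CYP3A4 activity: Luciferin-PPXE O-dealkylation, 25uM substrate, 200mM KPO4, RT throughout. Read-out is luciferase luminescence; higher values reflect activation.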

[17] = NFAT Signaling Pathway (AID 444; active means well fitted curve in either direction with a large enough effect, not every such curve was filed as active); details: Jurkat NFAT-bla M1, carbachol, beta-lactamase ratio, 5 h; at 7.69 µM (top of the series) unless noted
How it was run: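 Read-out: CCF4 FRET ratio (460 nm/530 nm) after 1 h RT dye loading, used for %activity and AC50 from titration series. Cells: Jurkat NFAT-β-lactamase/M1 line, treated with compound plus 1 uM carbachol for 5 h, 37 °C.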

Chain of Lysosomal acid glucosylceramidase (Homo sapiens) (P04062 whole entry, looked up): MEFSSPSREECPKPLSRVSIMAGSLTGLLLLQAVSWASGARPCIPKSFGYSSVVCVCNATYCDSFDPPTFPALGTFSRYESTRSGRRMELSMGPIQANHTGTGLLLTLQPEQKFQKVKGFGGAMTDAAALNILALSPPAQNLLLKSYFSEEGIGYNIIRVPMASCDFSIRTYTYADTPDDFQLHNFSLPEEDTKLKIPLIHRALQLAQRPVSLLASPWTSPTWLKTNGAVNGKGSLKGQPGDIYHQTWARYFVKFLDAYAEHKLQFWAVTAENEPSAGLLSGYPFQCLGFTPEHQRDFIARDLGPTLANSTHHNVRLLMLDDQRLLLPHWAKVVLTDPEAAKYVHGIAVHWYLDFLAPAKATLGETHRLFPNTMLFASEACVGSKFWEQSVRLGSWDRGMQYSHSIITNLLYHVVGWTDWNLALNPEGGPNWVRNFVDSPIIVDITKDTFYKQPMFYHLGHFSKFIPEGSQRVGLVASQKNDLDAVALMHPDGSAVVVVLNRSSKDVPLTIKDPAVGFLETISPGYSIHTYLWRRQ
Chain of Dual specificity protein kinase CLK4 (Homo sapiens) (Q9HAZ1 whole entry, looked up): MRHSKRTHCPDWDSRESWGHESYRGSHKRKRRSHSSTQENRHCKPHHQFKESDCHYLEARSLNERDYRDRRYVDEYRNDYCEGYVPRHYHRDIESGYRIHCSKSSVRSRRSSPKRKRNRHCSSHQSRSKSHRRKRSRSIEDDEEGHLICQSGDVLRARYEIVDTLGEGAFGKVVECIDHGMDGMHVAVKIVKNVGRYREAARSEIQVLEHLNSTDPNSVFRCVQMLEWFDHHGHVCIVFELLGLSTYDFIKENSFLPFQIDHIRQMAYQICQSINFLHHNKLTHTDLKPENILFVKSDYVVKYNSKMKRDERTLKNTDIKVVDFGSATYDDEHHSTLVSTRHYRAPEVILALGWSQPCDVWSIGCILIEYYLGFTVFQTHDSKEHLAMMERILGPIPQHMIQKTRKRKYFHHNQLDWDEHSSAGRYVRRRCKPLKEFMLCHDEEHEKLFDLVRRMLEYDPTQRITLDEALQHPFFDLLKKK
Chain of Ubiquitin carboxyl-terminal hydrolase 1 (Homo sapiens) (O94782 whole entry, looked up): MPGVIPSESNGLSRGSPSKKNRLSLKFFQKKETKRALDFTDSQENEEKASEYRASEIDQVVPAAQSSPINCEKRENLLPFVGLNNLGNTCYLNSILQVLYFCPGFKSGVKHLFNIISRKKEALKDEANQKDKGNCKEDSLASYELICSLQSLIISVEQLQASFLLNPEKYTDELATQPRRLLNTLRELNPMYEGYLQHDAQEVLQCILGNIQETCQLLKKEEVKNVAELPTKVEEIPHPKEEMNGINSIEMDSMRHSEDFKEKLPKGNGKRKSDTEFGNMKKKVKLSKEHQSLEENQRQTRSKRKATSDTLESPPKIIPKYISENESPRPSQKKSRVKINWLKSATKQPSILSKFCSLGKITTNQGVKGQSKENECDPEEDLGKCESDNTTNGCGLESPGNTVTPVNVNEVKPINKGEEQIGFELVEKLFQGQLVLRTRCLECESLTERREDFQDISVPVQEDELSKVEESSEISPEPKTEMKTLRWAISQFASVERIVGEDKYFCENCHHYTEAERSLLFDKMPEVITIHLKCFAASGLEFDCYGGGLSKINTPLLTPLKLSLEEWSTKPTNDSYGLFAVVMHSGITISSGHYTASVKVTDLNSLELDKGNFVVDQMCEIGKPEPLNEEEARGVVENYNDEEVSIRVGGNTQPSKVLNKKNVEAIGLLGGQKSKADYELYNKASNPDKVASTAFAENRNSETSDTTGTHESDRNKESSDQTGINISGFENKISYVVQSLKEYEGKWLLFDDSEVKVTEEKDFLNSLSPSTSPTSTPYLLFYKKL
Chain of Glucocorticoid receptor (Homo sapiens) (P04150 whole entry, looked up, the tested form may be a part): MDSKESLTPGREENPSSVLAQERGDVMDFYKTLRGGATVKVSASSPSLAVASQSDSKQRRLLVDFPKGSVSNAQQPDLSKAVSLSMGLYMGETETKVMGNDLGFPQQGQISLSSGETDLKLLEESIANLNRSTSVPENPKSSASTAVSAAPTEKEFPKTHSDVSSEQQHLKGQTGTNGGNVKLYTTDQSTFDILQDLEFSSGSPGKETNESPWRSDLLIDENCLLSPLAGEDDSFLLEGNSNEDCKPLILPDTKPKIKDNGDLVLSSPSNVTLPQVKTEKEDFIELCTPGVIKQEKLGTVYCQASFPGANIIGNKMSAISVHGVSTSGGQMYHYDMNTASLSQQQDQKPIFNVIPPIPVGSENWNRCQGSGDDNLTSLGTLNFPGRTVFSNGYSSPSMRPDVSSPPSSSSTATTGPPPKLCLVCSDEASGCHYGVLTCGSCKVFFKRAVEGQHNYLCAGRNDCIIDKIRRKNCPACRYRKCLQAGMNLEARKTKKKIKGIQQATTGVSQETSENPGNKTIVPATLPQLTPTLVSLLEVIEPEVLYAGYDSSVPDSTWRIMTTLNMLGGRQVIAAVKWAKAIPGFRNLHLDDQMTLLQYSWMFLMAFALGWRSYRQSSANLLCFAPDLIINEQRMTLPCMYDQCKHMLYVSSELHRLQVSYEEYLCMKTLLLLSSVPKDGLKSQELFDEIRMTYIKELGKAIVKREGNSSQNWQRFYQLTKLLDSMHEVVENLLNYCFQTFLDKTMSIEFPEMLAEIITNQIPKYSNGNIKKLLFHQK
Chain of Cytochrome P450 1A2 (Homo sapiens) (P05177 whole entry, looked up): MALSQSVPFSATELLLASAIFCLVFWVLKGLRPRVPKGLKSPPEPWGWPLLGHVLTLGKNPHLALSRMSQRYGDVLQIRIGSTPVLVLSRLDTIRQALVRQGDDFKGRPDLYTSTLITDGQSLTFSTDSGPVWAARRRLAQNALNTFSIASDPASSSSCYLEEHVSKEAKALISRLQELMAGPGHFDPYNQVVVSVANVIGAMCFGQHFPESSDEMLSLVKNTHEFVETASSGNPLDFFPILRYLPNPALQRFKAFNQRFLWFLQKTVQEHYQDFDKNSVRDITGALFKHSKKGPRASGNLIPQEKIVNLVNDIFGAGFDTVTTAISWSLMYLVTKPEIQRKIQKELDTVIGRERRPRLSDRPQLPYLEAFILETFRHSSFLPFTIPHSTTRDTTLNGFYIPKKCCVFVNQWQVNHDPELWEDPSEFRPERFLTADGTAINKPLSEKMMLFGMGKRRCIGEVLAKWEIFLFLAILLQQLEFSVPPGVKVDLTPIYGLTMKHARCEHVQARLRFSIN
Chain of Cytochrome P450 3A4 (Homo sapiens) (P08684 whole entry, looked up): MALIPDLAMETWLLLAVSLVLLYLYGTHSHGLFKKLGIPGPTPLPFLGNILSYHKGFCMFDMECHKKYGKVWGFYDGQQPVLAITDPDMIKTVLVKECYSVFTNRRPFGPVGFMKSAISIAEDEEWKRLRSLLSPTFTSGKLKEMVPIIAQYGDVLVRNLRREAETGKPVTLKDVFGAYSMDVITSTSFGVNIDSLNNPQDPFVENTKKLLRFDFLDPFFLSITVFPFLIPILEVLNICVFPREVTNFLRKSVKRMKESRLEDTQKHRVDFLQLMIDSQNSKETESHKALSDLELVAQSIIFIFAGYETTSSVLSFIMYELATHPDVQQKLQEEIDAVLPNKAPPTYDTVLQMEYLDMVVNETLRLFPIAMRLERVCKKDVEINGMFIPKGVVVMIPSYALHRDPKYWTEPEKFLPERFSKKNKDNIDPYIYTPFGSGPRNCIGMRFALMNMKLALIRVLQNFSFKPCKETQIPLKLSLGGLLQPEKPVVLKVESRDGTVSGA
Chain of 3',5'-cyclic-AMP phosphodiesterase 4B (Homo sapiens) (Q07343 whole entry, looked up): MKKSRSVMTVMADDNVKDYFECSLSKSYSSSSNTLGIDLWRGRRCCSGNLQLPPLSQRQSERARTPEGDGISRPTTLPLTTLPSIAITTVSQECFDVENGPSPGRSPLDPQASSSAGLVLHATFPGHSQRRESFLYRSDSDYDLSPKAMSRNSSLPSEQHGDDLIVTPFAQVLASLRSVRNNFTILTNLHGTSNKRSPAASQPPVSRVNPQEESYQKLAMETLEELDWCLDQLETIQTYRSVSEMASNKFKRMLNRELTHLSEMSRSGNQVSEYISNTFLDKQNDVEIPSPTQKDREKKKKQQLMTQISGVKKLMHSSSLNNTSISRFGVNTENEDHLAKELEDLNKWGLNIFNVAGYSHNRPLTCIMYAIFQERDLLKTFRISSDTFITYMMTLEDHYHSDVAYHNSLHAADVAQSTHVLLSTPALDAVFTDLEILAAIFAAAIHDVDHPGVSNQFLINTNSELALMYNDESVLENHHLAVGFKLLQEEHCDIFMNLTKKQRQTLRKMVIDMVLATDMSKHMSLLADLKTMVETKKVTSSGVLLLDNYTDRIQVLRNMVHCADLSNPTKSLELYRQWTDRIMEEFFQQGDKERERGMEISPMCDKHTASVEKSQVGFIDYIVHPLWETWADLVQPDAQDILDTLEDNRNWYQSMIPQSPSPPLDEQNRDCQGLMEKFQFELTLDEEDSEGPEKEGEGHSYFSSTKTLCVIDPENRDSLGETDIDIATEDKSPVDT
Chain of Cytochrome P450 2C9 (Homo sapiens) (P11712 whole entry, looked up): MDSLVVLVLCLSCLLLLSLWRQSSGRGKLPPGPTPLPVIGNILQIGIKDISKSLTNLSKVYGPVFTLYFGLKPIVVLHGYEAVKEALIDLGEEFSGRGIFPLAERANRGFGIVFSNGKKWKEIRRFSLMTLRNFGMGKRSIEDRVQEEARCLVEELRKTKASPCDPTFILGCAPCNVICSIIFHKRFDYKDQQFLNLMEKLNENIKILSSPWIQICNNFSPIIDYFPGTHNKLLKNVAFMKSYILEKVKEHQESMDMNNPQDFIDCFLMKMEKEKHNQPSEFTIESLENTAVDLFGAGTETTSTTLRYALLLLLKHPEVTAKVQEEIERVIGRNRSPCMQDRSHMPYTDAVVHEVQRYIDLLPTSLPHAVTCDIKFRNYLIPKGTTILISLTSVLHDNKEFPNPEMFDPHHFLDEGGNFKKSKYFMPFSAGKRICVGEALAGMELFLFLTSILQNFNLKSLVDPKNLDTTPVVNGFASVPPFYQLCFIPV

Row | SMILES | Potency [1] | Potency [2] | Potency [3] | Potency [4] | Potency [5] | Potency [6] | Potency [7] | Potency [8] | Potency [9] | outcome [10] | activity change, negative = inhibition [11] | activity, negative = inhibition [12] | Potency [13] | activity change, negative = inhibition [14] | Potency [15] | Potency [16] | activity change, negative = inhibition [17]
1 | CCNc1ncc2nc(-c3ccc(F)cc3)c(=O)n(-c3ccccc3)c2n1 | > 11.4 µM | 0.398 µM (active) | > 9.22 µM | > 46 µM | inactive | 3.16 µM (active) | inactive | inactive | inactive | inactive |  |  |  |  |  |  | 
2 | Cc1cnc(CNc2ccnc(-c3cccnc3)n2)cn1 | > 11.4 µM | 7.94 µM (active) | > 46 µM | > 46 µM | inactive |  | 15.8 µM (active) | 15.8 µM (active) | inactive | inactive | 16.6% | 13.3% | inactive | 21.5% [at 2.29 µM] | 5.01 µM (active) | inactive | 
3 | CN1CCN(c2ccnc(-c3cccnc3)n2)CC1 | > 11.4 µM |  | > 46 µM | > 46 µM | inactive |  | 25.1 µM (active) | 15.8 µM (active) | inactive | inactive | -0.185% | 12.4% | inactive |  |  |  | 0.489%
